# According to PubChem BioAssay (EPA / NIEHS):
# Inconclusive results are not listed. Active and inactive are the calls of the source. Rule for the calls: active = hit-call score of the fitted dose curve at least 0.9, where 1 is the maximum; inconclusive = response in the unintended direction; inactive = score below 0.9.
# Experiment: TOX21_PR_LUC_Followup_Antagonist_viability: Viability Assessment in the Tox21 HEK293 Progesterone Receptor (PR) Antagonism Luciferase Follow-Up Assay (AID 2283940)
# Excerpt: TOX21_PR_LUC_Followup is a secondary assay for specificity for the TOX21_PR_BLA_Agonist assay. To differentiate true PR agonists from cytotoxic substances, this follow up assay is multiplexed with a cell viability assay.TOX21_PR_LUC_Followup_Antagonist_viability is an assay readout measuring cellular ATP content and detected with CellTiter-Glo Luciferase-coupled ATP quantitation.TOX21_PR_LUC_Followup_Antagonist_viability used a type of viability reporter where loss-of-signal activity can be used to understand changes in the cell viability. Furthermore, this assay endpoint can be referred to as a secondary readout, because this assay has produced multiple assay endpoints where this one serves a viability function. To generalize the intended target to other relatable targets, this assay endpoint is annotated to the cell cycle intended target family, where the subfamily is cytotoxicity.
# Quality Control Precautions: Maintain cells below 85-90% confluence in culture medium. For assay purpose, the cells should be cultured in assay medium with 10% charcoal stripped FBS for 5 days with alternate day medium changed to fresh medium. Especially while in assay culture, the cells should not reach more than 85% confluence as they would become harder to detach if they reach over confluence.Assay Protocol: HEK293-PR-A-luc cells were dispensed at 3,000 cells/5 uL/well of culture medium into white wall/solid-bottom 1536-well plates using a Multidrop Combi (ThermoFisher Scientific, Waltham, MA) dispenser. After the assay plates were incubated at 37C and […] for 5 h, 23 nL of compounds dissolved in DMSO, positive controls or DMSO only was transferred to the assay plate by a Pintool station (Kalypsys, San Diego, CA). The plates were incubated at 37C and […] for 16 h. Then 4 uL of ONE-Glo reagent (Promega, Madison, WI) was added to each plate using a BioRAPTR Flying Reagent Dispenser (FRD) workstation (Beckman Coulter, Indianapolis, IN, USA) and luminescence was quantified on a ViewLux (PerkinElmer, Shelton, CT) plate reader after 30 min incubation at room temperature.
row,SMILES,outcome
1,CCOP(=S)(OCC)Oc1cc(Cl)c(Br)cc1Cl,inactive
2,C[C@]12CC[C@H]3[C@@H](CCC4=CC(=O)CC[C@@H]43)[C@@H]1CC[C@@H]2OC(=O)CCC1CCCCC1,inactive
3,O=C1CN=C(c2ccccc2)c2cc(Cl)ccc2N1CC1CC1,inactive
4,C[C@]12CC[C@H]3[C@@H](CCC4=CC(=O)CC[C@@H]43)[C@@H]1CC[C@@H]2OC(=O)CCc1ccccc1,inactive
5,C[C@]12C=CC(=O)C=C1CC[C@@H]1[C@@H]2CC[C@@]2(C)[C@H]1CC[C@]2(C)O,inactive
6,COP(=S)(NC(C)C)Oc1ccc(C)cc1[N+](=O)[O-] (centres undefined),inactive
7,O=C(CBr)Nc1ccc(Cl)cc1C(=O)c1ccccc1F,inactive
8,C[C@]12Cc3cn[nH]c3C[C@@H]1CC[C@@H]1[C@@H]2CC[C@@]2(C)[C@H]1CC[C@]2(C)O,inactive
9,C=C1C[C@@H]2[C@H](CC[C@]3(C)C(=O)CC[C@@H]23)[C@@]2(C)C=CC(=O)C=C12,inactive
10,CC(=O)c1cc2c(cc1C)C(C)(C)C(C)CC2(C)C (centres undefined),inactive
11,C[C@]12CCC(=O)C(O)=C1CC[C@@H]1[C@@H]2CC[C@]2(C)C(=O)CC[C@@H]12,inactive
12,C#C[C@]1(O)CC[C@H]2[C@@H]3CCC4=CC(=O)CCC4=C3C=C[C@@]21CC,inactive
13,N#Cc1cc(I)c(O)c(I)c1,inactive
14,CC1COC2(c3ccccc3Cl)c3cc(Cl)ccc3NC(=O)CN12 (centres undefined),inactive
15,C[C@]12C/C(=C/O)C(=O)C[C@@H]1CC[C@@H]1[C@@H]2CC[C@@]2(C)[C@H]1CC[C@]2(C)O,inactive
16,CC(C)(c1cc(Cl)c(O)c(Cl)c1)c1cc(Cl)c(O)c(Cl)c1,inactive
17,C[C@H]1CCC[C@H](O)CCCCCc2cc(O)cc(O)c2C(=O)O1,inactive
18,CCC1COC(Cn2cncn2)(c2ccc(Cl)cc2Cl)O1 (centres undefined),inactive
19,C[C@]12CC[C@H]3[C@@H](CC[C@@]45O[C@@H]4C(O)=C(C#N)C[C@]35C)[C@@H]1CC[C@@H]2O,inactive
20,C=CC[C@]1(O)CC[C@H]2[C@@H]3CCC4=CC(=O)CCC4=C3C=C[C@@]21C,inactive
21,Nc1ccc(Cl)cc1C(=O)c1ccccc1F,inactive
22,CC[C@H]1C[C@H]2[C@@H]3CCC4=CC(=O)CC[C@@H]4[C@H]3CC[C@]2(C)[C@H]1O,inactive
23,O=[N+]([O-])c1ccc2ccc3cccc4ccc1c2c34,inactive
24,CC(=O)O[C@H]1CC[C@@]2(C)C(=CC[C@@H]3[C@@H]2CC[C@]2(C)C(=O)CC[C@@H]32)C1,inactive
